According to PubChem BioAssay (EPA / NIEHS):
Records with an inconclusive call do not appear. Activity calls are given as the source filed them. How the source made its calls, unless noted: active means hit-call score of the fitted dose curve at least 0.9, where 1 is the maximum; inactive means score below 0.9.

Experiments:
[1] = system: Thyroperoxidase (TPO), gene 54314; assay: CCTE_Simmons_AUR_rTPO: CCTE's Amplex UltraRed Assay for Thyroperoxidase (TPO) Inhibition, Simmons Lab (AID 2283662; active means hit-call score of the fitted dose curve at least 0.9, where 1 is the maximum;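 further: potency for loss of signal meaning inhibition of peroxidase activity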)
In short: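 Rat thyroid microsomal TPO + 25 uM AUR in 200 mM K phosphate; cpd 5 nM–87.5 uM [final], 8 conc, 0.5% DMSO; 300 uM H2O2 starts rxn; 37C dark 30 min; endpoint FI 544/590 nm; n=3.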

[2] = CCTE_Simmons_CellTiterGLO_HEK293T: Viability Assessment in CCTE's Assays for Thyroperoxidase (TPO) Inhibition, Simmons Lab (AID 2283665; active means hit-call score of the fitted dose curve at least 0.9, where 1 is the maximum;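 further: cells exposed to compound for 24 h before readout; actives reduce ATP signal below DMSO vehicle meaning cytotoxicity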)
In short: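 Cells were seeded overnight, then exposed to an eight-point series up to 87.5 uM final for 24 hours. CellTiter-Glo reagent was added and luminescence read after 20 min, giving ATP-based viability versus DMSO.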

[3] = target: Luciferin 4-monooxygenase (Photinus pyralis) (UniProt P08659); assay: CCTE_Simmons_QuantiLum_inhib_2: CCTE's Firefly Luciferase Inhibition Assay, Simmons Lab (AID 2283767; active means hit-call score of the fitted dose curve at least 0.9, where 1 is the maximum)
In short: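 First, 5 ng purified luciferase in phosphate buffer with BSA is dispensed per well. Next, test chemicals (5 nM to 87.5 uM final, 0.5% DMSO) are added and incubated 30 min at 37C in darkness. Finally, luciferin reagent is injected and luminescence read kinetically.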

[4] = UKN2_HCS_IMR90_neural_migration: University of Konstanz (UKN) Leist Lab Neural Crest Cell Migration Assay in human induced IMR90 Pluripotent Stem Cells (UKN2) (AID 2284204); conditions: actives raise or lower the signal
In short: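 Stopper-exclusion migration (cMINC), human iPSC-derived neural crest cells; N2-S + EGF/FGF; compound added 24 h post-stopper removal, 24 h exposure. Readout: calcein-AM/Hoechst 30 min, HCS fluorescence imaging; bidirectional fitting, DMSO baseline.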

[5] = IUF_NPC1b_proliferation_BrdU_72hr: Leibniz Research Institute for Environmental Medicine (IUF) 72-hour Neural Progenitor Cell Bromodeoxyuridine (BrdU) Proliferation Assay (NPC1b) (AID 2284207)
In short: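 Luminescent BrdU ELISA measured DNA synthesis during the last 16 h of a 72 h exposure of primary human neural progenitor spheres grown with EGF and FGF. Signal was fitted relative to DMSO controls.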

[6] = IUF_NPC1a_proliferation_area_72hr: Leibniz Research Institute for Environmental Medicine (IUF) 72-hour Neural Progenitor Cell Proliferation Area Assay (NPC1a) (AID 2284208)
In short: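 Measured in 3D suspension: each well held one primary hNPC sphere grown with EGF and FGF at pH 7.2-7.6. Compound stayed on for 72 h, then area was imaged; spheres lacking growth factors defined reduced proliferation.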

[7] = IUF_NPC1_viability_72hr: Viability Assessment at 72 hours in the Leibniz Research Institute for Environmental Medicine (IUF) Neural Progenitor Cell Proliferation Assay (NPC1) (AID 2284209)
In short: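 Spheres of primary human neural progenitors were plated singly in proliferation medium and treated for 72 h. Mitochondrial reduction of resazurin was then measured by fluorescence and analysed against DMSO controls.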

[8] = CCTE_Mundy_HCI_Cortical_Synap_Neur_Matur_NeuriteSpotCountPerNeuriteLength: CCTE's Synaptogenesis and Neurite Maturation Assay in rat cortical cells for Neurite Spot Count per Neurite Length, Mundy Lab (AID 2284210)
In short: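 Read-out: synaptophysin puncta counted along MAP2-stained neurites, normalised to neurite length, by automated high-content imaging. Rat cortical cells; AraC DIV 5; chemical dosing DIV 7; termination DIV 12. DMSO baseline.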

[9] = CCTE_Mundy_HCI_Cortical_Synap_Neur_Matur_BPCount: CCTE's Synaptogenesis and Neurite Maturation Assay in rat cortical cells for Branch Point Count, Mundy Lab (AID 2284211)
In short: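 HCI read-out of branch points from MAP2/synaptophysin/Hoechst immunofluorescence; rat cortical cultures, AraC DIV 5, dosing DIV 7, fixed DIV 12; fit in positive direction vs DMSO baseline.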

[10] = CCTE_Mundy_HCI_Cortical_NOG_NeuriteCount: CCTE's Neurite Outgrowth Assay in rat cortical cells for Neurite Count, Mundy Lab (AID 2284212);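 further: cells fixed about two days after chemical exposure began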
In short: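 Rat cortical primary cells; compound added 2 h post-plating, 1/10 dilution of working solution. Anti-betaIII-tubulin/AF488 ICC; ArrayScan neurite count vs DMSO.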

[11] = CCTE_Mundy_HCI_Cortical_NOG_NeuriteLength: CCTE's Neurite Outgrowth Assay in rat cortical cells for Neurite Length, Mundy Lab (AID 2284213);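 further: neurites imaged about 48 to 50 h after chemical exposure began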
In short: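 First, rat primary cortical cells were plated and, 2 h later, given test chemical as a 1/10 dilution. Finally, βIII-tubulin immunostaining enabled automated imaging of neurite length.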

[12] = CCTE_Mundy_HCI_Cortical_Synap_Neur_Matur_NeuriteLength: CCTE's Synaptogenesis and Neurite Maturation Assay in rat cortical cells for Neurite Length, Mundy Lab (AID 2284214)
In short: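 Cultures of rat primary cortical cells received chemical at DIV 7 and were fixed at DIV 12, after glial arrest with AraC at DIV 5. Neurite length was measured by automated imaging of MAP2 immunofluorescence.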

[13] = CCTE_Mundy_HCI_Cortical_Synap_Neur_Matur_NeuriteSpotCountPerNeuron: CCTE's Synaptogenesis and Neurite Maturation Assay in rat cortical cells for Neurite Spot Count per Neuron Count, Mundy Lab (AID 2284215)
In short: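 Developing rat cortical neurons, with glia suppressed by AraC, are exposed to chemicals from DIV 7 to DIV 12. Automated fluorescence imaging of MAP2-labelled neurites and synaptophysin puncta yields a count per neuron, normalised against DMSO wells.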

[14] = CCTE_Mundy_HCI_Cortical_Synap_Neur_Matur_SynapseCount: CCTE's Synaptogenesis and Neurite Maturation Assay in rat cortical cells for Synapse Count, Mundy Lab (AID 2284218)
In short: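 Cells were plated, allowed 2 hr to attach, treated with AraC at DIV 5, then exposed to chemicals from DIV 7 until DIV 12. After fixation and MAP2/synaptophysin immunolabelling, synapses per neuron were quantified by automated imaging against DMSO.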

[15] = CCTE_Mundy_HCI_Cortical_Synap_Neur_Matur_NeuriteCount: CCTE's Synaptogenesis and Neurite Maturation Assay in rat cortical cells for Neurite Count, Mundy Lab (AID 2284222)
In short: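 Primary rat cortical cells were plated, treated with AraC at DIV 5, then exposed to chemicals from DIV 7 through DIV 12. After fixation and immunostaining for MAP2 and synaptophysin, imaging quantified neurites, with DMSO as the negative control.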

[16] = CCTE_Mundy_HCI_Cortical_Synap_Neur_Matur_CellBodySpotCount: CCTE's Synaptogenesis and Neurite Maturation Assay in rat cortical cells for Cell Body Spot Count, Mundy Lab (AID 2284223)
In short: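 Chemicals were applied to AraC-treated rat primary cortical cells at DIV 7 and measured at DIV 12. Fixed cells were labelled for MAP2, synaptophysin and nuclei, and high-content imaging gave cell body synaptophysin spot counts per neuron relative to DMSO.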

[17] = CCTE_Mundy_HCI_hNP1_Pro_ResponderAvgInten: CCTE's Proliferation Assay in human neuroprogenitor cells, Mundy Lab (AID 2284224; active means hit-call score of the fitted dose curve at least 0.9, where 1 is the maximum;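 further: human neural progenitor cells hNP1 derived from WA09 embryonic stem cells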)
In short: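 Proliferation read as average intensity of BrdU-positive cells, imaged at 26.25 h post-dosing: chemical exposure started after 40–44 h culture, BrdU during final 4 h, paraformaldehyde fixation. Positive-direction fit relative to DMSO.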

[18] = CCTE_Mundy_HCI_Cortical_NOG_NeuronCount: CCTE's Neurite Outgrowth Assay in rat cortical cells for Neuron Count, Mundy Lab (AID 2284236; active means hit-call score of the fitted dose curve at least 0.9, where 1 is the maximum;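 further: neurons counted by imaging betaIII-tubulin and Hoechst stained cortical cells; cells exposed to compound for about 48 hours before fixation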)
In short: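 Read-out: neuron number by high-content imaging of betaIII-tubulin (Alexa Fluor-488) and Hoechst-labelled rat primary cortical cells.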

[19] = CCTE_Mundy_HCI_hNP1_Casp3_7: CCTE's Caspase-Glo 3/7 Assay in human neuroprogenitor cells for Apoptosis, Mundy Lab (AID 2284240)
In short: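 Luminescent caspase-3/7 readout, 26.5 h post-dose, in human neural progenitor cells from WA09 embryonic stem cells. Cells grew 40–44 h at 37 °C, 5% CO2 before chemical addition. Activity analysed as signal increase over DMSO baseline.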

[20] = CCTE_Mundy_HCI_Cortical_Synap_Neur_Matur_NeuronCount: CCTE's Synaptogenesis and Neurite Maturation Assay in rat cortical cells for Neuron Count, Mundy Lab (AID 2284242; active means hit-call score of the fitted dose curve at least 0.9, where 1 is the maximum;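 further: neuron number from Hoechst nuclei and MAP2 staining by high-content imaging; hits reduce neuron count versus DMSO baseline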)
In short: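 Cortical cells from rat are plated, treated with AraC at DIV 5, and exposed to test chemicals with a media change at DIV 7. At DIV 12 they are fixed and immunostained (MAP2, synaptophysin), and imaged neuron counts are compared against DMSO controls.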

Luciferin 4-monooxygenase (Photinus pyralis), sequence (P08659 whole entry, looked up): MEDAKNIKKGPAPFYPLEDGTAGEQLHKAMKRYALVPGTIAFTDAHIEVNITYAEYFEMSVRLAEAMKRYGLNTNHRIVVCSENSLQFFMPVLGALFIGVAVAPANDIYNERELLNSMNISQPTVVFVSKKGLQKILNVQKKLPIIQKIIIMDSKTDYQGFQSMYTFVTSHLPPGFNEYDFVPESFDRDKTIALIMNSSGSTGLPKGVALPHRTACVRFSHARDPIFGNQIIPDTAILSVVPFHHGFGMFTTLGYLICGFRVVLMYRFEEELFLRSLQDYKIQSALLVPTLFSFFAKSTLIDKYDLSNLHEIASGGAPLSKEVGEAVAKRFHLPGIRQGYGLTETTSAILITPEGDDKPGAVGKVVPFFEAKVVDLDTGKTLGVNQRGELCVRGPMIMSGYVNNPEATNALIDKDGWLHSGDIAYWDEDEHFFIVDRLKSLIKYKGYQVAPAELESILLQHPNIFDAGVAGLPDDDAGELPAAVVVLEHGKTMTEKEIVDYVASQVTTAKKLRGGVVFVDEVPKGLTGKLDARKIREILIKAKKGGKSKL

Row | SMILES | AC50 [1] | AC50 [2] | outcome [3] | outcome [4] | AC50 [5] | AC50 [6] | AC50 [7] | AC50 [8] | AC50 [9] | AC50 [10] | AC50 [11] | AC50 [12] | AC50 [13] | AC50 [14] | AC50 [15] | AC50 [16] | AC50 [17] | AC50 [18] | AC50 [19] | AC50 [20]
1 | CCN(CC)CCNC(=O)c1c(C)[nH]c(/C=C2\C(=O)Nc3ccc(F)cc32)c1C | 8.81 µM (active) | 12.8 µM (active) | inactive | – | – | – | – | – | – | – | – | – | – | – | – | – | – | – | – | –
2 | Cc1c(O)cccc1C(=O)N[C@@H](CSc1ccccc1)[C@H](O)CN1C[C@H]2CCCC[C@H]2C[C@H]1C(=O)NC(C)(C)C | – | – | – | inactive | 8 µM (active) | 25 µM (active) | 14 µM (active) | 6.39 µM (active) | 4.72 µM (active) | 33.8 µM (active) | 28.9 µM (active) | 4.56 µM (active) | 2.49 µM (active) | 3.11 µM (active) | 5.46 µM (active) | 6.41 µM (active) | 13.8 µM (active) | 25 µM (active) | 18.7 µM (active) | 4.18 µM (active)
3 | CN(C)C(=O)C(CCN1CCC(O)(c2ccc(Cl)cc2)CC1)(c1ccccc1)c1ccccc1 | – | – | – | – | – | – | – | 14.9 µM (active) | – | – | 6.63 µM (active) | 3.22 µM (active) | 3 µM (active) | 3.43 µM (active) | – | 16.9 µM (active) | 50 µM (active) | 12.9 µM (active) | 16.5 µM (active) | 8.36 µM (active)
